Assay results reported in PubChem BioAssay AID1159580 (chemical genetic matrix, 2015).
Where “and” joins values, the source holds several entries; their conditions need not be identical. Identical values can stand only once. Hit rate of the full screen: of about 5,500 compounds, about 2,000 (36%) were called active. About 18% were inconclusive and are not listed. Rule as the data show it: active = normalized growth mostly below about 0.91 (no sharp cut-off); inconclusive = no clear call, values can overlap the other calls; inactive = mostly above about 0.92. This is one part of the list.

Experiment: chemical genetic growth profiling, strain panel (AID 1159580);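 also: tested at 20 µM; growth read once vehicle control cultures reached saturation at 30 °C; 1 = growth at the plate median or of vehicle wells; lower values mean less growth of the strain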
Conditions: S. cerevisiae deletion strains, growth OD

Measured: normalized growth

COc1ccc2c(c1OC)C(=O)OC2[C@H]1c2c(cc3c(c2OC)OCO3)CCN1C (some centres not stated)
inactive: locus YAL013W, strain DEP1, stronger effect = lower value 1.01 | locus YAL021C, strain ccr4, stronger effect = lower value 1.02 | locus YAL026C, strain drs2, stronger effect = lower value 1.02 | locus YAL030W, strain snc1, stronger effect = lower value 1.02 | locus YBL061C, strain skt5, stronger effect = lower value 1.01 | locus YBR009C, strain hhf1, stronger effect = lower value 1.02 | locus YBR021W, strain FUR4, stronger effect = lower value 1.01 | locus YBR023C, strain chs3, stronger effect = lower value 1.02 | locus YBR171W, strain sec66, stronger effect = lower value 1.01 | locus YBR229C, strain ROT2, stronger effect = lower value 1.01 | locus YBR231C, strain swc5, stronger effect = lower value 1.01 | locus YBR279W, strain paf1, stronger effect = lower value 1.01 | locus YCL011C, strain gbp2, stronger effect = lower value 1.02 | locus YCL016C, strain dcc1, stronger effect = lower value 1.02 | locus YCL029C, strain bik1, stronger effect = lower value 0.987 | locus YCL061C, strain MRC1, stronger effect = lower value 1.01 | locus YCL069W, strain vba3, stronger effect = lower value 1.01 | locus YCR088W, strain abp1, stronger effect = lower value 1.01 | locus YDL005C, strain med2, stronger effect = lower value 0.995 | locus YDL035C, strain GPR1, stronger effect = lower value 1.01 | locus YDL040C, strain nat1, stronger effect = lower value 1 | locus YDL074C, strain BRE1, stronger effect = lower value 1.04 | locus YDL101C, strain DUN1, stronger effect = lower value 1 | locus YDL134C, strain PPH21, stronger effect = lower value 1.01 | locus YDL185W, strain tfp1, stronger effect = lower value 0.966 | locus YDL192W, strain arf1, stronger effect = lower value 0.968 | locus YDR001C, strain nth1, stronger effect = lower value 1 | locus YDR069C, strain doa4, stronger effect = lower value 1.02 | locus YDR101C, strain arx1, stronger effect = lower value 0.995 | locus YDR137W, strain rgp1, stronger effect = lower value 1.04 | locus YDR159W, strain sac3, stronger effect = lower value 0.953 | locus YDR162C, strain NBP2, stronger effect = lower value 0.983 | locus YDR195W, strain ref2 0.993 | locus YDR297W, strain sur2, stronger effect = lower value 1.02 | locus YDR318W, strain mcm21, stronger effect = lower value 0.965 | locus YDR334W, strain swr1, stronger effect = lower value 1 | locus YDR335W, strain msn5, stronger effect = lower value 1.01 | locus YDR388W, stronger effect = lower value 0.985 | locus YDR392W, strain spt3, stronger effect = lower value 0.892 | locus YDR502C, strain sam2, stronger effect = lower value 0.984 | locus YEL003W, strain gim4, stronger effect = lower value 1.02 | locus YEL037C, strain rad23, stronger effect = lower value 1 | locus YEL061C, strain CIN8 (second series), stronger effect = lower value 0.996 | locus YEL061C, strain CIN8, stronger effect = lower value 1 | locus YER015W, strain faa2, stronger effect = lower value 1.01 | locus YER016W, strain bim1, stronger effect = lower value 1 | locus YER110C, stronger effect = lower value 0.994 | locus YER111C, strain swi4, stronger effect = lower value 1.01 | locus YER155C, strain BEM2 (second series), stronger effect = lower value 0.98 | locus YER155C, strain BEM2, stronger effect = lower value 0.992 | locus YER167W, strain BCK2, stronger effect = lower value 1 | locus YFR010W, strain ubp6, stronger effect = lower value 1 | locus YGL078C, strain dbp3, stronger effect = lower value 0.989 | locus YGL086W, strain mad1, stronger effect = lower value 1.01 | locus YGL167C, strain pmr1, stronger effect = lower value 1.01 | locus YGL173C, strain kem1, stronger effect = lower value 1.01 | locus YGL227W, strain vid30, stronger effect = lower value 1.01 | locus YGL240W, strain doc1, stronger effect = lower value 1.02 | locus YGL248W, strain PDE1, stronger effect = lower value 1.01 | locus YGL253W, strain hxk2, stronger effect = lower value 1.02 | locus YGR135W, strain pre9, stronger effect = lower value 0.986 | locus YGR252W, strain gcn5, stronger effect = lower value 1.19 | locus YHR013C, strain ard1, stronger effect = lower value 1.02 | locus YHR027C, strain rpn1, stronger effect = lower value 1.01 | locus YHR030C, strain SLT2, stronger effect = lower value 0.995 and 0.993 | locus YHR079C, strain IRE1 (second series), stronger effect = lower value 0.978 | locus YHR079C, strain IRE1, stronger effect = lower value 0.999 | locus YHR094C, strain hxt1, stronger effect = lower value 0.988 | locus YHR129C, strain ARP1, stronger effect = lower value 0.999 | locus YHR142W, strain chs7, stronger effect = lower value 1 | locus YHR200W, strain rpn10, stronger effect = lower value 0.98 | locus YIL066C, strain RNR3, stronger effect = lower value 1.01 | locus YIL073C, strain SPO22, stronger effect = lower value 0.857 | locus YIL125W, strain kgd1, stronger effect = lower value 0.986 | locus YIR030C, strain dcg1, stronger effect = lower value 0.997 | locus YJL092W, strain hpr5, stronger effect = lower value 1.01 | locus YJL095W, strain BCK1 (second series), stronger effect = lower value 1.01 | locus YJL095W, strain BCK1, stronger effect = lower value 1.02 and 1 | locus YJL115W, strain asf1, stronger effect = lower value 1.01 | locus YJL129C, strain trk1, stronger effect = lower value 0.995 | locus YJL134W, strain LCB3, stronger effect = lower value 0.996 | locus YJL154C, strain vps35, stronger effect = lower value 1.02 | locus YJL164C, strain tpk1, stronger effect = lower value 1.03 | locus YJL166W, strain qcr8, stronger effect = lower value 1 | locus YJL168C, strain set2, stronger effect = lower value 0.987 | locus YJL187C, strain SWE1 (second series), stronger effect = lower value 0.997 | locus YJL187C, strain SWE1, stronger effect = lower value 1.02
